In PubChem BioAssay (NCI):
About 79,000 compounds went through this panel and 15% of them were active in at least one assay; those are over-represented in the sample as a whole. Active and inactive are the calls of the source. No stated cut-off is given here; in the data, active means growth inhibition above about 70%; inactive means the rest.

Experiment: NCI Yeast Anticancer Drug Screen. Data for the wt2 strain (AID 169);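 further: 0% = growth of vehicle-treated yeast cultures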
Conditions: S. cerevisiae wt2 strain growth inhibition; at 3.7 µM; stronger effect = higher value
In short: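 Inhibition of yeast growth was determined after compound treatment, normalised to controls receiving only vehicle.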
For `O=P(NC1CCCCC1)(OCc1ccccc1)OCc1ccccc1`, the growth inhibition was 2% (inactive).
With `COc1oc(C(=O)NC2CCCCC2)c(-c2ccc(Cl)cc2)c1S(=O)(=O)c1ccccc1` the growth inhibition was 22% (inactive).
With `C[Si](C)(C)/C=C/CCNC(C#N)c1ccccc1` (stereo not given) the growth inhibition was -19% (inactive).
For `CCOc1ccc(NC(=O)C2=C(C)NC(C)=C(C(=O)Nc3ccc(OCC)cc3)C2c2cccc([N+](=O)[O-])c2)cc1`, the growth inhibition was -2% (inactive).
In the case of `CN(C)CCOC1(Cc2ccc(F)cc2)CCC(C(C)(C)C)CC1` (stereo not given), the growth inhibition was -1% (inactive).
With `CC1(C)CC(=O)C(/C=N/c2nc(-c3ccccc3)cs2)=C(O)C1` the growth inhibition was 1% (inactive).
In the case of `CC(=O)Nc1ccc2c(c1)Cc1cc(N=C3C=CC(=O)O3)ccc1-2`, the growth inhibition was 18% (inactive).
With `O=C1C=C(Cl)C(=O)C(c2ccc(Cl)cc2)=C1` the growth inhibition was -9% (inactive).
For `CNCCCNc1c2ccccc2nc2cccc([N+](=O)[O-])c12`, the growth inhibition was 23% (inactive).
In the case of `CCCCCCCCCCCC(O)S(=O)(=O)O` (stereo not given), the growth inhibition was -9% (inactive).
In the case of `CC(C)OC(=O)c1ccc(CCc2cc(O)c(Br)cc2O)cc1`, the growth inhibition was 39% (inactive).
With `CCc1cc(O)c(Cl)c(C)c1Cl` the growth inhibition was -29% (inactive).
For `C(=Nc1ccc(-c2cc(-c3ccccc3)nc3ccc4ccccc4c23)cc1)c1ccccc1`, the growth inhibition was -21% (inactive).
With `CSc1nc(C)c(CCOC(C)=O)c(N=P(c2ccccc2)(c2ccccc2)c2ccccc2)n1` the growth inhibition was 3% (inactive).
For `CS(=O)(=O)SCc1ccc([N+](=O)[O-])cc1`, the growth inhibition was -3% (inactive).
With `COC1=C(OC)C(=O)C(Sc2ccc3ccccc3c2)=CC1=O` the growth inhibition was -43% (inactive).
In the case of `COc1nc2c(c(=O)n1C)N=C(c1ccccc1)[C@H](C(CC(=O)c1ccccc1)c1ccccc1)C(c1ccccc1)N2` (stereo not given in full), the growth inhibition was -8% (inactive).
With `Nc1cc(N)c(N=Nc2cccc3c(S(=O)(=O)O)cccc23)cc1N=Nc1cc([N+](=O)[O-])ccc1O` the growth inhibition was -11% (inactive).
With `Nc1ccc(F)cc1S` the growth inhibition was -8% (inactive).
In the case of `Brc1ccccc1-c1ncc(-c2ccccc2)o1`, the growth inhibition was -43% (inactive).
For `COc1cc(C2SCC(=O)N2c2ccc(-c3ccc(-n4c(-c5ccccc5)nc5ccccc5c4=O)cc3)cc2)ccc1O` (stereo not given), the growth inhibition was -2% (inactive).
For `Nc1ncnc2c1ncn2C1OC(CO)CC1O` (stereo not given), the growth inhibition was -3% (inactive).
With `COc1cc(CSc2ccc(O)cc2)cc(O)c1O` the growth inhibition was 1% (inactive).
With `CCOC(=O)C1N=[N+](c2ccccc2)C(=O)/C1=C\n1c(=S)[nH]c2ccc([N+](=O)[O-])cc21` (stereo not given) the growth inhibition was 0% (inactive).
In the case of `CNC(=O)OCc1c(COC(=O)NC)c2n(c1C)-c1ccc(OC)cc1CCC2`, the growth inhibition was 9% (inactive).
With `O=C(NNc1ccccc1)c1ccc(Cl)c(Cl)c1` the growth inhibition was -1% (inactive).
For `Cc1ccc(CC2(OCCN(C)C)CCC(C(C)(C)C)CC2)cc1` (stereo not given), the growth inhibition was -8% (inactive).
With `C[C@]12CC[C@H](O)CC1=CC[C@@H]1C2CC[C@]2(C)C(=O)NC(=O)CC12` (stereo not given in full) the growth inhibition was 27% (inactive).
For `CCCC/C=C/C(C)(C(=O)OCC)C(=O)OCC`, the growth inhibition was -4% (inactive).
For `CCc1c(Cl)c(C)cc(O)c1Cl`, the growth inhibition was -30% (inactive).
For `CCCC(=O)Oc1ccc(/C=N/NC(N)=S)nc1`, the growth inhibition was -5% (inactive).
With `CCc1nc2ccc(NCCN(C)C)c3c(=O)c4ccccc4n1c23` the growth inhibition was -34% (inactive).
In the case of `COc1c(O)c(C=O)c(Br)c(C=O)c1O`, the growth inhibition was 2% (inactive).
For `Cc1ccc(Cl)cc1NC(=O)OCCN(C)C(=O)Nc1cc(Cl)ccc1C`, the growth inhibition was -27% (inactive).
With `Cc1nc2ccccc2nc1NNc1ccccc1` the growth inhibition was 5% (inactive).

Same assay, conditions: S. cerevisiae wt2 strain growth inhibition; at 11.0 µM; stronger effect = higher value
For `O=P(NC1CCCCC1)(OCc1ccccc1)OCc1ccccc1`, the growth inhibition was 2% (inactive).
In the case of `COc1oc(C(=O)NC2CCCCC2)c(-c2ccc(Cl)cc2)c1S(=O)(=O)c1ccccc1`, the growth inhibition was 89% (active).
For `C[Si](C)(C)/C=C/CCNC(C#N)c1ccccc1` (stereo not given), the growth inhibition was 39% (inactive).
For `CCOc1ccc(NC(=O)C2=C(C)NC(C)=C(C(=O)Nc3ccc(OCC)cc3)C2c2cccc([N+](=O)[O-])c2)cc1`, the growth inhibition was -2% (inactive).
In the case of `CN(C)CCOC1(Cc2ccc(F)cc2)CCC(C(C)(C)C)CC1` (stereo not given), the growth inhibition was -1% (inactive).
With `CC1(C)CC(=O)C(/C=N/c2nc(-c3ccccc3)cs2)=C(O)C1` the growth inhibition was 7% (inactive).
For `CC(=O)Nc1ccc2c(c1)Cc1cc(N=C3C=CC(=O)O3)ccc1-2`, the growth inhibition was 93% (active).
With `O=C1C=C(Cl)C(=O)C(c2ccc(Cl)cc2)=C1` the growth inhibition was 13% (inactive).
For `CNCCCNc1c2ccccc2nc2cccc([N+](=O)[O-])c12`, the growth inhibition was 86% (active).
For `CCCCCCCCCCCC(O)S(=O)(=O)O` (stereo not given), the growth inhibition was -7% (inactive).
With `CC(C)OC(=O)c1ccc(CCc2cc(O)c(Br)cc2O)cc1` the growth inhibition was 95% (active).
In the case of `CCc1cc(O)c(Cl)c(C)c1Cl`, the growth inhibition was -25% (inactive).
With `C(=Nc1ccc(-c2cc(-c3ccccc3)nc3ccc4ccccc4c23)cc1)c1ccccc1` the growth inhibition was -17% (inactive).
With `CSc1nc(C)c(CCOC(C)=O)c(N=P(c2ccccc2)(c2ccccc2)c2ccccc2)n1` the growth inhibition was -4% (inactive).
With `CS(=O)(=O)SCc1ccc([N+](=O)[O-])cc1` the growth inhibition was 69% (inactive).
In the case of `COC1=C(OC)C(=O)C(Sc2ccc3ccccc3c2)=CC1=O`, the growth inhibition was 33% (inactive).
In the case of `COc1nc2c(c(=O)n1C)N=C(c1ccccc1)[C@H](C(CC(=O)c1ccccc1)c1ccccc1)C(c1ccccc1)N2` (stereo not given in full), the growth inhibition was -7% (inactive).
For `Nc1cc(N)c(N=Nc2cccc3c(S(=O)(=O)O)cccc23)cc1N=Nc1cc([N+](=O)[O-])ccc1O`, the growth inhibition was -26% (inactive).
In the case of `Nc1ccc(F)cc1S`, the growth inhibition was 56% (inactive).
For `Brc1ccccc1-c1ncc(-c2ccccc2)o1`, the growth inhibition was -35% (inactive).
For `COc1cc(C2SCC(=O)N2c2ccc(-c3ccc(-n4c(-c5ccccc5)nc5ccccc5c4=O)cc3)cc2)ccc1O` (stereo not given), the growth inhibition was -2% (inactive).
In the case of `Nc1ncnc2c1ncn2C1OC(CO)CC1O` (stereo not given), the growth inhibition was 13% (inactive).
In the case of `COc1cc(CSc2ccc(O)cc2)cc(O)c1O`, the growth inhibition was 0% (inactive).
For `CCOC(=O)C1N=[N+](c2ccccc2)C(=O)/C1=C\n1c(=S)[nH]c2ccc([N+](=O)[O-])cc21` (stereo not given), the growth inhibition was -1% (inactive).
With `CNC(=O)OCc1c(COC(=O)NC)c2n(c1C)-c1ccc(OC)cc1CCC2` the growth inhibition was -7% (inactive).
With `O=C(NNc1ccccc1)c1ccc(Cl)c(Cl)c1` the growth inhibition was 2% (inactive).
In the case of `Cc1ccc(CC2(OCCN(C)C)CCC(C(C)(C)C)CC2)cc1` (stereo not given), the growth inhibition was -16% (inactive).
With `C[C@]12CC[C@H](O)CC1=CC[C@@H]1C2CC[C@]2(C)C(=O)NC(=O)CC12` (stereo not given in full) the growth inhibition was 78% (active).
With `CCCC/C=C/C(C)(C(=O)OCC)C(=O)OCC` the growth inhibition was -6% (inactive).
With `CCc1c(Cl)c(C)cc(O)c1Cl` the growth inhibition was -26% (inactive).
For `CCCC(=O)Oc1ccc(/C=N/NC(N)=S)nc1`, the growth inhibition was -6% (inactive).
For `CCc1nc2ccc(NCCN(C)C)c3c(=O)c4ccccc4n1c23`, the growth inhibition was -29% (inactive).
With `COc1c(O)c(C=O)c(Br)c(C=O)c1O` the growth inhibition was 5% (inactive).
With `Cc1ccc(Cl)cc1NC(=O)OCCN(C)C(=O)Nc1cc(Cl)ccc1C` the growth inhibition was -23% (inactive).
With `Cc1nc2ccccc2nc1NNc1ccccc1` the growth inhibition was 14% (inactive).
